Screening data deposited in PubChem BioAssay by National Center for Advancing Translational Sciences (NCATS).
Only a selection was taken, and hits are over-represented in it overall.
CHX counter = Cycloheximide Counterscreen for Small Molecule Inhibitors of Shiga Toxin | cell reporter, cycloheximide protein synthesis inhibition counterscreen | max response, % | hit rate 12% among 300,000 | AID 2314, 2010; in the data active = max response mostly above about 13%, no sharp cut-off; inactive = mostly below about 14%; note: read at 38.3 µM for the half of the compounds with a filed dose; 0% is about no effect
Shiga inhibitor = A qHTS for Small Molecule Inhibitors of Shiga Toxin | Vero cells, Shiga toxin protein synthesis inhibition reporter | inhibition, % at 38.7 µM | hit rate 9.2% among 290,000 | AID 2315, 2010; in the data active = inhibition mostly above about 28%, no sharp cut-off; inactive = mostly below about 43%; note: 0% is about no effect
LmPK inhibitor = qHTS Assay for Inhibitors of Leishmania Mexicana Pyruvate Kinase (LmPK) | Q27686 | Potency, µM (doses to about 57.5 µM), for the others: top-dose activity change, negative = inhibition, most hits filed as inhibitors | hit rate 0.37% among 290,000 | purified LmPK, Kinase-Glo ATP luminescence, 1 h; note: potency is the fitted concentration of half-maximal effect; % is set by controls: 0 for no effect and ±100 for the full control effect
Target sequence (Q27686 whole entry, looked up): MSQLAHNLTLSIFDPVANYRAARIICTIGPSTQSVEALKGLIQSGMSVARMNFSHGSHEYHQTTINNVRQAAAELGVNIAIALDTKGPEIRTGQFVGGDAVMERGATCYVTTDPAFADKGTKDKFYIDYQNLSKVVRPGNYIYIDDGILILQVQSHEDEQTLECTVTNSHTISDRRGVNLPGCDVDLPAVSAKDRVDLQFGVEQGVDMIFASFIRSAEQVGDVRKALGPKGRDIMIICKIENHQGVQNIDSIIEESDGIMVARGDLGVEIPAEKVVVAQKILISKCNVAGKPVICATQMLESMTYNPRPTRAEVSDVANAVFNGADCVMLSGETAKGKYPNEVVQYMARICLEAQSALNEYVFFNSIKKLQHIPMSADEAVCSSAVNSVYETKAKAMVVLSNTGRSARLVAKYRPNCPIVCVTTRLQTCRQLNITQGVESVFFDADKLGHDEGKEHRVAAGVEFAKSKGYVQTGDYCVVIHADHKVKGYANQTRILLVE
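Kinase-Glo luminescence read after 1 h RT reaction of 0.1 nM LmPK with 0.5 mM PEP and 0.1 mM ADP. Activity scaled between uninhibited and enzyme-free controls.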
Giardia FBPA inh = qHTS Assay for Inhibitors of Fructose-1,6-bisphosphate Aldolase from Giardia Lamblia; purified Giardia FBPA; Potency, µM (doses to about 59.6 µM), for inactives: at the top dose activity, negative = inhibition, actives largely listed as inhibitors; AID 2451, 2010; hit rate 0.71% among 290,000; A8B2U2; note: potency is the fitted concentration of half-maximal effect; % is set by controls: 0 for no effect and ±100 for the full control effect; nearly all actives have a fitted effect of over 55% in size
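Giardia FBPA (40 nM reagent) was preincubated 10 min at RT with compound (up to 57.5 uM final), then substrate plus GAPDH/TPI/NAD/arsenate coupling system with diaphorase/resazurin was added; resorufin fluorescence (525/598 nm) was read after 20 min.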
Tb PYK inh = qHTS of Trypanosoma Brucei Inhibitors | TbPYK enzyme, Kinase-Glo Plus ATP luminescence, 45 min | AID 624173, 2012 | Potency, µM (titrated, usually from 76.8 µM), without a hit: top-dose activity, negative = inhibition, hits mostly inhibitors | pyruvate kinase (Trypanosoma brucei), Q57TT1 | hit rate 0.12% among 410,000; note: potency is the fitted concentration of half-maximal effect; % is set by controls: 0 for no effect and ±100 for the full control effect; nearly all actives have a fitted effect of over 50% in size
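Luminescent Kinase-Glo Plus end-point after 45 min room-temperature reaction of T. brucei pyruvate kinase started with 130 uM ADP (final). Buffer TEA 50 mM pH 7.2 with KCl, MgCl2, BSA, Tween-20; titration-based qHTS with fitted concentration-effect curves.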
RE007 growth inh = qHTS Assay for Inhibitors of the HIV-1 protein Vpr | Potency, µM (top dose mostly 92.2 µM), inactives show top-dose activity change, negative = less growth, usual class: inhibitors | hit rate 0.21% among 360,000 | S. pombe RE007 Vpr strain, BacTiter-Glo ATP luminescence, 24 h | AID 651644, 2012; active = well fitted falling curve with a large enough effect; inconclusive = small, poorly fitted or top-dose-only effect; inactive = no such curve, though single readings can be large or run the other way; note: potency is the fitted concentration of half-maximal effect; % is set by controls: 0 for no effect and ±100 for the full control effect; nearly all actives have a fitted effect of over 50% in size
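Fission yeast strain RE007, carrying one chromosomally integrated HIV-1 vpr copy, was seeded at OD 0.01 in PMG+AL medium with 23 nL pinned compound. After 24 h at 30 °C and 99% humidity, viability was read by BacTiter-Glo luminescence.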
Numbers without * were called inactive; [ ] = another dose, or the depositor's remark. Unless noted, calls come from the whole dose curve; as a rule, active = well fitted curve in the direction sought with a large enough effect; inconclusive = small, poorly fitted or top-dose-only effect, or another doubt; inactive = no such curve, though single readings can be large; an effect the other way counts as inactive or inconclusive.

How did CCOC(=O)c1[nH]c(C)c(CCC(=O)Nc2ccc(N(CC)CC)cc2C)c1C do in these assays?
Tb PYK inh: -9%

Results for Clc1ccc(CN=C2Nc3ccccc3CS2)cc1 ?
CHX counter: 34*; Shiga inhibitor: 64*; LmPK inhibitor: 1%; Giardia FBPA inh: 0%; Tb PYK inh: 0%; RE007 growth inh: -7%

What do the screens show for `NC(=O)CCC1NC(=O)C(Cc2ccccc2)NC(=O)C(Cc2ccc(O)cc2)NC(=O)CCSSCC(C(=O)N2CCCC2C(=O)NC(CCCN=C(N)N)C(=O)NCC(N)=O)NC(=O)C(CC(N)=O)NC1=O` (configuration not stated)?
Tb PYK inh: 6%

How did COc1cc(CC(=O)OCC(=O)N2CCCCC2)cc(OC)c1OC do in these assays?
CHX counter: -7; Shiga inhibitor: -2; LmPK inhibitor: -1%; Giardia FBPA inh: 11%; Tb PYK inh: 2%; RE007 growth inh: 2%

What do the screens show for `CC(=O)c1ccc(NC(=O)Nc2ccc(Cl)cc2)cc1`?
CHX counter: 34*; Shiga inhibitor: 105*; LmPK inhibitor: 1%; Giardia FBPA inh: -2%; Tb PYK inh: 1%; RE007 growth inh: 3%

What do the screens show for `COc1cccc(OCCn2ccnc2)c1`?
CHX counter: -1; Shiga inhibitor: 13; LmPK inhibitor: 0%; Giardia FBPA inh: -3%; Tb PYK inh: 2%; RE007 growth inh: 1%

Results for N#CCSc1nnc(COc2ccc3ccccc3c2)o1 ?
CHX counter: 67*; Shiga inhibitor: 93*; LmPK inhibitor: 0%; Giardia FBPA inh: 1%; Tb PYK inh: -2%; RE007 growth inh: 1%

Results for O=C(NC(=S)N1CCCC1)c1ccccc1 ?
CHX counter: 5; Shiga inhibitor: -7; LmPK inhibitor: -7%; Tb PYK inh: -19%; RE007 growth inh: -9%

What do the screens show for `CC[C@]12C(=O)N(C)C[C@H]([C@@H]3C(=O)N(C)C(=O)[C@@H]31)N2C(=O)c1ccc(Cl)c(Cl)c1`?
Tb PYK inh: 2%; RE007 growth inh: 8%

Results for COc1ccc(C(=O)Nc2cccc3ccccc23)cc1 ?
CHX counter: 21*; Shiga inhibitor: 32; LmPK inhibitor: -1%; Giardia FBPA inh: -6%; Tb PYK inh: -16%; RE007 growth inh: -1%

Results for Cc1cc(-c2nc3ncccc3o2)ccc1NC(=O)COc1cc(C)c(Cl)c(C)c1 ?
Tb PYK inh: -10%

How did O=[N+]([O-])c1ccc(/C=N/Nc2ccnc3cc(Cl)ccc23)o1 do in these assays?
CHX counter: 27; Shiga inhibitor: 169*; LmPK inhibitor: -7%; Tb PYK inh: -24%; RE007 growth inh: -10%

Results for CC(C)(CO)NC(=O)c1ccc2nc(Cc3cccc(Cl)c3)oc2c1 ?
CHX counter: 26*; Shiga inhibitor: 26*; LmPK inhibitor: 3%; Giardia FBPA inh: 11%; Tb PYK inh: 1%; RE007 growth inh: -19%

Results for CC1C(=O)NN=C1C(=O)N/N=C/c1ccco1 (configuration not stated) ?
CHX counter: 53*; Shiga inhibitor: 48*; LmPK inhibitor: inconclusive; Giardia FBPA inh: -23%; Tb PYK inh: -26%; RE007 growth inh: 0%

Results for C/C(=N\NC(=O)CN(c1ccc(Oc2ccccc2)cc1)S(C)(=O)=O)C(C)(C)C ?
CHX counter: 33*; Shiga inhibitor: 39; LmPK inhibitor: 5%; Giardia FBPA inh: -4%; Tb PYK inh: 2%; RE007 growth inh: 8%

Results for O=C(Nc1ccccc1)Nc1ccc(Oc2cccnc2)nc1 ?
CHX counter: 42*; Shiga inhibitor: 39*; LmPK inhibitor: -4%; Giardia FBPA inh: 0%; Tb PYK inh: 3%; RE007 growth inh: -8%

Results for c1ccc2[nH]c(CSc3nc4ccccc4s3)nc2c1 ?
CHX counter: 44*; Shiga inhibitor: 55*; LmPK inhibitor: -8%; Giardia FBPA inh: 3%; Tb PYK inh: -5%; RE007 growth inh: inconclusive

What do the screens show for `Cc1cc(C)nc(NC(=O)Nc2ccc(F)cc2F)n1`?
CHX counter: 13*; Shiga inhibitor: 17; LmPK inhibitor: 0%; Giardia FBPA inh: -2%; Tb PYK inh: 2%; RE007 growth inh: 0%

How did O=C(CN(Cc1ccccc1Cl)C(=O)c1csnn1)NCc1ccc2c(c1)OCO2 do in these assays?
CHX counter: -2; Shiga inhibitor: -10; LmPK inhibitor: -10%; Giardia FBPA inh: 4%; Tb PYK inh: -15%; RE007 growth inh: -14%

What do the screens show for `CC1C(=O)NN=C1C(=O)N/N=C\C(Br)=C\c1ccccc1` (configuration not stated)?
CHX counter: 17*; Shiga inhibitor: 53*; LmPK inhibitor: -6%; Giardia FBPA inh: -4%; Tb PYK inh: 3%; RE007 growth inh: -4%

Results for CCCc1nc2ccccc2[nH]1 ?
CHX counter: -2; Shiga inhibitor: 23; LmPK inhibitor: -5%; Giardia FBPA inh: -27%; Tb PYK inh: 5%; RE007 growth inh: 16%

What do the screens show for `O=C(Oc1ccc(-c2ccccc2)cc1)N1CCOCC1`?
CHX counter: 39*; Shiga inhibitor: 109*; LmPK inhibitor: -13%; Giardia FBPA inh: -1%; Tb PYK inh: 0%; RE007 growth inh: -20%

How did O=C(NCCc1ccc(F)cc1)c1ccc2c(=O)n3c(nc2c1)CCC3 do in these assays?
Tb PYK inh: 1%; RE007 growth inh: 50%

What do the screens show for `NC[C@@H]1O[C@@H](O[C@H]2[C@H](O)[C@H](O[C@@H]3O[C@H](CO)[C@@H](O)[C@H](N)[C@@H]3O)[C@@H](N)C[C@H]2N)[C@H](N)C[C@@H]1O`?
Giardia FBPA inh: 3%[21.7 µM]; Tb PYK inh: -4%[33.2 µM]

Results for CC(=O)c1ccc(NC(=O)Nc2cccnc2)cc1 ?
CHX counter: 28*; Shiga inhibitor: 23; LmPK inhibitor: -7%; Tb PYK inh: -1%; RE007 growth inh: -3%
